# Compound activity deposited in PubChem BioAssay by several laboratories.
# esBAF inh – Bmi1 luciferase reporter increase in mESCs, primary screen, esBAF inhibitor project, mouse ES cells, Bmi1 luciferase knock-in, single point; 24 h; 100% = twice the neutral-well signal; reporter increase, % at 12.5 µM; actives 2% (n = 350,000); in the data active means activation above about 40%;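 further: 0% = median of the plate's neutral control wells and 100% = double that signal; a rise in the Bmi1 reporter signal indicates esBAF inhibition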
# MITF act – activators of MITF-driven TRPM1 promoter reporter, primary screen, cell-based, SK-MEL-5, luciferase, single point; actives 0.75% (n = 300,000); activation, % at 12.5 µM; SK-MEL-5 TRPM1-promoter luciferase, 24 h; % of positive control, neutral wells = 0; AID 588334, 2011;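 active means mean activation of at least 80% with every replicate also reaching 80%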;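 further: 0% = neutral control wells and 100% = parthenolide positive control wells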
# SMARCA2 act – SMARCA2 (BRM) function activators, primary screen, cell-based, luminescence, high throughput. actives 1% (n = 370,000). MG213 cells, MMTV-luciferase reporter, dexamethasone, overnight. activation, % at 9.1 µM; in the data active means activation above about 7.8%;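 further: 0% = vehicle wells and 100% = reference activator wells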
# FGF22 binding – binders of human FGF22 protein, primary screen, FGF22 synaptogenesis inhibitor project, biophysical, thermal shift, single point; Fibroblast growth factor 22 (Homo sapiens), Q9HCT0; recombinant FGF22 thermal shift, SYPRO orange fluorescence; percent of sucrose octasulfate shift, DMSO zero; activity (Tm shift, normalised), % at 9.99 µM; actives 1.5% (n = 340,000);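 active means mean Tm shift, scaled 0 neutral to 100 positive control, at about 1.3% or above, every replicate too, limit read from the data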
# AF4-AF9 inh – inhibitors of AF4 peptide binding to AF9, primary screen, biochemical, AlphaScreen, biotin-AF4 peptide, FLAG-AF9, single point | inhibition, % at 10 µM | AID 651704, 2012 | actives 0.47% (n = 350,000) | Protein AF-9 (Homo sapiens), P42568;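 active means every replicate reaching a set inhibition limit, whatever the replicate mean, cut at about 25% in these data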;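 further: 0% = plate neutral control median and 100% = total signal loss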
# Target sequence (P42568 whole entry, looked up): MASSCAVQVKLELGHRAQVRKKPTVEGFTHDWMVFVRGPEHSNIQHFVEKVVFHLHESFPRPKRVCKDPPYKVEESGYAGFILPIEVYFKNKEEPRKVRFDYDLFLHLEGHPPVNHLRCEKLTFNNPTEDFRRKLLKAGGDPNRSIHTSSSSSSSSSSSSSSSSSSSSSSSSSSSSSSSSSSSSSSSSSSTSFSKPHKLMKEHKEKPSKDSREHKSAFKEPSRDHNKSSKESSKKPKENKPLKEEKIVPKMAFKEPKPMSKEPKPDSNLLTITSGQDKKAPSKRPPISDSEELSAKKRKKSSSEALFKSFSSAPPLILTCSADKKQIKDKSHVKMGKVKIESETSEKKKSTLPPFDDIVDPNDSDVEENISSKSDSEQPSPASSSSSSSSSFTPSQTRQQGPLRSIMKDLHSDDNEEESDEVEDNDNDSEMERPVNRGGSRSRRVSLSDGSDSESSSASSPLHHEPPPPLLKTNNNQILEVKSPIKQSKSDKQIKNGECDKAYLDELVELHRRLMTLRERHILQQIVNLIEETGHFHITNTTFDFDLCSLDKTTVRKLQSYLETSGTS
# Wnt bcat act – Wnt/beta-catenin pathway activators, primary screen, cell-based, plate reader, single point | activation, % at 9.35 µM | Wnt/beta-catenin reporter cell assay, activator | actives 1.2% (n = 300,000) | AID 743398, 2014; in the data active means activation above about 30%, passing the limit was not always enough;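 further: 0% = neutral control wells and 100% = positive control wells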
# SMARCA2 act conf – SMARCA2 (BRM) function activators, confirmation, cell-based, luminescence, triplicate | activation, % at 9.1 µM | actives 30% (n = 3,500) | shares compounds with SMARCA2 act | MG213 cells, MMTV-luciferase with dexamethasone, overnight; MG213 cells expressing E1A, Rb sequestered; DMSO wells 0%, reference activator 100%;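 active means activation above its plate's cutoff, the mean activation of tested wells plus 3 SD, cut at about 7.9% in these data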
# GAL4-VP16 Luc – GAL4-VP16 luciferase reporter activation, counter-screen for SMARCA2 (BRM) activator project, cell-based, pG5luc, luminescence, high throughput; shares compounds with SMARCA2 act; HEK293 GAL4-VP16 pG5luc reporter; scaled: DMSO wells 0%, SAHA wells 100%; activation, % at 9.1 µM; actives 41% (n = 3,500);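 active means activation above the solvent-only control well mean plus 3 SD, averaged across control plates, cut at about 5.2% in these data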
# * = called active by the depositor; nt = not tested or not shown. This is a sample that favours compounds with a hit; in the whole collection about 4.3% have one here.
SMILES,esBAF inh,MITF act,SMARCA2 act,FGF22 binding,AF4-AF9 inh,Wnt bcat act,SMARCA2 act conf,GAL4-VP16 Luc
O=C(Nc1ccc(F)cc1)C(CCc1ccccc1)N1CCN(C(=O)c2ccco2)CC1 (stereo not drawn),nt,nt,8.7*,0,nt,-4,1,-1
CC1(C)Cc2c(sc(NC(=O)COc3cccc4ccccc34)c2C#N)C(C)(C)N1,4,nt,54*,0,-3,8,41*,2
C[C@@H]1CCCCO[C@@H](CN(C)Cc2ccc3c(c2)OCO3)[C@@H](C)CN([C@@H](C)CO)C(=O)c2cc(NC(=O)CCC(F)(F)F)ccc2O1,6,nt,nt,0,4,nt,nt,nt
CCCNC(=O)C[C@H]1C[C@H]2c3cc(NC(=O)C4CCOCC4)ccc3O[C@H]2[C@@H](CO)O1,2,nt,nt,0,-3,nt,nt,nt
C[C@@H]1CN([C@H](C)CO)C(=O)c2cc(NS(=O)(=O)c3ccc(Cl)cc3)ccc2O[C@@H](C)CCCCO[C@@H]1CN(C)S(C)(=O)=O,-5,nt,nt,0,-3,nt,nt,nt
Cc1ccc2cc(CCNC(=O)c3cc4ccccc4o3)c(=O)[nH]c2c1C,-2,nt,-2,0,-10,0,nt,nt
O=[N+]([O-])c1nn(-c2ccccc2)n(O)c1=NCCc1ccccc1,nt,18,11*,nt,nt,nt,6,3
Cc1ccc(S(=O)(=O)N2CCC[C@H]2C(=O)OCc2cc(=O)oc3cc(C)ccc23)cc1,nt,12,-1,0,0,3,nt,nt
CCN(C[C@H]1N[C@@](Cc2ccccc2)(C(=O)OC)[C@H]2C(=O)N(Cc3ccccc3)C(=O)[C@@H]12)C(=O)NC(C)C,-1,-1,9.2*,0,-2,-2,-4,1
COc1ccc2c3c([nH]c2c1)[C@H](CO)N(Cc1ccccc1F)CC31CCN(C(=O)C2CCOCC2)CC1,nt,nt,nt,0,0,nt,nt,nt
CC(=O)Nc1ccc(-c2c(C)cc3oc(=O)cc(-c4ccccc4)c3c2C)cc1,3,-20,9.2*,0,-3,-2,-2,2
O=C(O)c1cccc(Oc2ccccc2[N+](=O)[O-])c1,-7,3,12*,nt,nt,2,-1,2
O=C(CCCc1ccccc1)Nc1ccccn1,31,40,-1,nt,1,6,nt,nt
O=C(O)C1CCCCC1C(=O)Nc1ccc(-c2ccccc2)cc1 (stereo not drawn),nt,6,12*,0,-2,-2,1,-1
Cc1ccc2c(c1)N(CC(=O)NCCCc1ccccc1)C(=O)c1cccnc1O2,0,1,3,nt,-1,-2,nt,nt
CCn1cc(Br)c(C(=O)Nc2cccc(Cl)c2)n1,36,48,2,nt,nt,nt,nt,nt
O=C(Cn1ncc(Cl)c(Cl)c1=O)NCC1CCCCC1,nt,-92,13*,0,-2,-13,-15,2
O=C(COC(=O)c1nc(Cl)c(Cl)c(Cl)c1Cl)NCc1ccccc1,2,-48,21*,-1,-1,0,53*,1
COc1ccc(C)cc1-n1cnnn1,nt,-1,8.1*,0,-1,8,0,2
CCCC(=O)Nc1ccc2c(c1)OC[C@H](C)N(Cc1ccccc1F)C[C@H](C)[C@H](OC)CN(C)C2=O,3,nt,nt,0,-6,nt,nt,nt
COc1nc(-c2ccccc2)nnc1-c1ccccc1,40,26,11*,0,-3,19,7,13*
C[C@@H]1CN([C@H](C)CO)C(=O)c2cc(NC(=O)Nc3ccccc3)ccc2O[C@H]1CN(C)Cc1ccncc1,-24,nt,nt,0,-2,nt,nt,nt
COc1ccc(CCNC(=O)CCn2c(=O)c3cccn3c3cccnc32)cc1OC,2,9,12*,0,1,1,7.9*,1
C=C(C)CSc1nnc(-c2ccc(OC)cc2)n1N,23,61,9.5*,nt,nt,14,0,2
COc1cccc(S(=O)(=O)N2C[C@@H](O)COC[C@@H]3O[C@@H](CC(=O)N4CCCCC4)CC[C@H]32)c1,3,nt,nt,-1,0,nt,nt,nt
SMILES,esBAF inh,MITF act,SMARCA2 act,FGF22 binding,AF4-AF9 inh,Wnt bcat act,SMARCA2 act conf,GAL4-VP16 Luc
CCN(C[C@H]1N[C@H](CO)[C@H]1c1ccc(-c2cccc(C#N)c2)cc1)C(=O)COC,2,nt,nt,0,-1,nt,nt,nt
Cc1nn(C)c(C)c1/C=C/C(=O)c1ccccc1,nt,60,3,nt,nt,nt,nt,nt
OCC(Cc1ccccc1)Nc1c2ccccc2nc2ccccc12 (stereo not drawn),nt,34,9.8*,nt,nt,0,5,2
CN1C(=S)SC2CS(=O)(=O)CC21C (stereo not drawn),nt,nt,12*,0,1,0,-3,-1
COc1cccc(NC(=S)NCc2ccncc2)c1,nt,12,3,1,-17,2,nt,nt
CCCCOC(=O)c1ccc(NC(C)=O)cc1,20,nt,3,nt,nt,-1,nt,nt
c1ccc(-c2nc3ccccc3nc2-c2ccc(CN3CCC(c4nc5ccccc5[nH]4)CC3)cc2)cc1,nt,nt,8.7*,0,nt,-1,0,2
C[C@@H]1CCCCO[C@H](CN(C)C(=O)c2ccncc2)[C@@H](C)CN([C@@H](C)CO)C(=O)c2cc(N(C)C)ccc2O1,-5,nt,nt,nt,-3,nt,nt,nt
C=C(C)C(=O)OC1(C(F)(F)F)Oc2cc(C)ccc2NC1=O (stereo not drawn),-2,nt,21*,nt,nt,-23,-5,5
COc1ccccc1-c1cn(CC[C@H]2CC[C@@H](NC(=O)NC(C)C)[C@H](CO)O2)nn1,3,nt,nt,0,-2,nt,nt,nt
COCCn1c(/C=C/c2ccccc2)nc2ccccc21,37*,97*,9.2*,0,-1,13,7,13*
Cc1ccccc1-c1cnc2c(c1)C(=O)N([C@@H](C)CO)C[C@@H](C)[C@@H](CN(C)C(=O)c1cccnc1)O2,-1,nt,nt,0,0,nt,nt,nt
COc1ccc(-n2c(C)c(C)c3c(NCCCO)ncnc32)cc1,40,32,11*,0,6,6,0,5.4*
